# Screening results from PubChem.
# An excerpt weighted towards active compounds, which were near 2.6% of everything screened.
# aDG glyco up = increases alpha dystroglycan glycosylation. Pro5-aDG cells, alpha-DG glycosylation AlphaScreen (IIH6); 0% Pro5, 100% B10-LARGE cell signal. activation, % at 10 µM. 0.22% of 360,000 active;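 active = activation of at least 8% versus controls, or a plate z-score of at least 8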;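 note: Pro5 are CHO cells carrying HIG-tagged alpha-DG that lacks glycosylation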
# LGR2 antag = blocks bursicon-induced cAMP signaling via Drosophila LGR2 | HEK293 LGR2, CRE-luciferase, bursicon-stimulated, 4 h | inhibition, % at 9.99 µM | 0.35% of 380,000 active;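 active = drop in luminescence signal, shown as inhibition above about 50% in the replicate tests, limit read from the data, passing the limit was not always enough; inconclusive = probably only some replicates passing the limit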;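 note: agonist challenge used bursicon conditioned medium at about half maximal strength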
# TWEAK-Fn14 inh = blocks TWEAK-Fn14 interaction in a reporter cell assay | inhibition, % at 10 µM | 2% of 360,000 active | TWEAK-stimulated Fn14 reporter cells, luciferase luminescence, 8 h; in the data active = inhibition above about 50%
# LMP1 NFkB inh = reduces LMP1-driven NF-kappaB luciferase signal. 0.69% of 350,000 active. inhibition, % at 12.5 µM. LMP1-induced NF-kappaB luciferase reporter cells, luminescence; in the data active = inhibition above about 41%; inconclusive = no clear call, values can overlap the other calls;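 note: 0% = neutral control wells and 100% = reference inhibitor control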
# HSP90 inh = HSP90 refolding inhibition in rabbit reticulocyte lysate | luciferase refolding luminescence, 3 h | inhibition, % at 5.6 µM | 0.91% of 290,000 active | AID 1789;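 active = inhibition above the screen-wide mean plus 3 SD, computed separately per campaign, cut at about 16% in these data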;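 note: 0% = DMSO wells and 100% = 60 µM geldanamycin wells; inhibitors lower the luminescence because luciferase stays unfolded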
# TROY NFkB inh = inhibitors of TROY-dependent NF-kB signaling; Q293 LMP1-TROYcd NF-kB luciferase reporter, 4 h; 0.98% of 360,000 active; inhibition, % at 10 µM; AID 1347056;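 active = compounds whose plate-normalised and pattern-corrected inhibition of the luciferase reporter signal at the single screening dose is 50% or more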
# HSP90 inh confirm = confirmation of HSP90 inhibitors; shares compounds with HSP90 inh; rabbit reticulocyte lysate, luciferase refolding luminescence, 3 h; inhibition, % at 5.9 µM; 64% of 2,300 active; AID 1846; in the data active = inhibition above about 18%;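 note: 0% = vehicle wells and 100% = reference inhibitor wells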
# FLuc counter = counter-screen for HSP90 inhibitors: inhibitors of firefly luciferase; shares compounds with HSP90 inh; purified native firefly luciferase, luminescence; inhibition, % at 5.9 µM; 48% of 2,300 active; AID 1847;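 active = inhibition above the mean inhibition of all tested sample wells plus 3 SD, cut at about 10% in these data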;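 note: 0% = DMSO with luciferase and 100% = wells lacking luciferase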
# Target sequence (P08659 whole entry, looked up): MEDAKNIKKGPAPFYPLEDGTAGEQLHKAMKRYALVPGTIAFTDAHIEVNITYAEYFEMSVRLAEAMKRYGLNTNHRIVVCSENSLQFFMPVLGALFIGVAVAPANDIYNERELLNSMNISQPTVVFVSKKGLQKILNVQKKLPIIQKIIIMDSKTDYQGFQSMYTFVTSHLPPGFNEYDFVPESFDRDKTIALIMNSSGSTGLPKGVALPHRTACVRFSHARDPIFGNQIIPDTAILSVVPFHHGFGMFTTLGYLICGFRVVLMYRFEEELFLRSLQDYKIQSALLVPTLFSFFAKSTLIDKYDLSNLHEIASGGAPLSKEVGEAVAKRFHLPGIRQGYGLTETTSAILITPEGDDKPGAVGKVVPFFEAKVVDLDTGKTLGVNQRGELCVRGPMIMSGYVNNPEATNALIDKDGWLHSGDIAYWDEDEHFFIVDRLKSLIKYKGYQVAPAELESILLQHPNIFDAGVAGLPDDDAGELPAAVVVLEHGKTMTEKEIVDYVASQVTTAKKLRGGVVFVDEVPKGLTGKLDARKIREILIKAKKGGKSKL
# An asterisk follows results filed as active; ? = inconclusive; · = no result shown.
SMILES,aDG glyco up,LGR2 antag,TWEAK-Fn14 inh,LMP1 NFkB inh,HSP90 inh,TROY NFkB inh,HSP90 inh confirm,FLuc counter
Cc1nc(N)sc1-c1csc(Nc2cccc(O)c2)n1,0,9,29,-6,31*,2,-4,-21
COc1ccc(CCN(/C=C2\Sc3ccccc3C2=O)C(C)=O)cc1OC,0,·,0,·,25*,56*,1,-5
Cc1ccc(NC(=O)CCNC(=O)Cn2ccc3ccccc3c2=O)cc1F,0,-16,-7,-21,44*,-21,26*,23*
C[C@@H]1CN([C@@H](C)CO)C(=O)c2cc(NC(=O)CCC(F)(F)F)ccc2O[C@@H](C)CCCCO[C@H]1CN(C)C(=O)c1ccccc1,·,13,·,·,·,·,·,·
COc1cc(N2Cc3ccccc3C2)ccc1C=O,0,-116,29,1,54*,0,40*,-7
CCC(=O)c1ccc(OCc2ccc(C(=O)OC)cc2)cc1,1,-27,15,-11,30*,-40,62*,-3
Cc1noc(C)c1S(=O)(=O)Nc1ccc2c(c1)CC(=O)N([C@H](C)CO)C[C@H](C)[C@H](CN(C)S(=O)(=O)c1ccccc1)O2,·,5,·,·,·,·,·,·
Cc1nc2ccccc2c(=O)n1/N=C/c1ccc(O)c(O)c1O,0,-10,32,-11,-1,-6,·,·
COc1ccc(SCC(=O)c2cc(C)c(OC(=S)N(C)C)c(C)c2)cc1,0,·,9,-11,9,22,·,·
O=C(OCc1ccc(Br)cc1)c1cccnc1,0,-10,-2,4,41*,-8,-5,-16
CCc1ccccc1NC(=O)N1CCc2ccccc2C1,0,-8,-5,-1,-7,14,·,·
CC1(C)Cc2ccccc2C2=NNC(=O)C2=N1,9.0*,-7,16,7,17*,-13,34*,-7
O=C1CN(S(=O)(=O)Cc2ccccc2)C[C@@H]2[C@H](c3ccc(C#CC4CC4)cc3)[C@@H](CO)N12,·,3,·,·,·,·,·,·
COc1ccc(C2Nc3cccc4cccc(c34)N2)cc1,-1,4,3,-12,7,-15,·,·
Cc1cc(C(=O)COC(=O)c2ccncc2)c(C)n1Cc1ccco1,0,-27,59*,1,26*,-9,41*,75*
O=C(C[C@@H]1C=C[C@H](NC(=O)C2CCC2)[C@@H](CO)O1)NCc1ccncc1,·,11,·,·,·,·,·,·
COc1ccc(-c2cc3nc(NCc4ccc(NC(C)=O)cc4)n(C)c(=O)c3s2)cc1OC,0,-8,-38,·,·,19,·,·
Cc1ccc(S(=O)(=O)Nc2ccc3c(c2)CC(=O)N([C@H](C)CO)C[C@@H](C)[C@H](CN(C)Cc2ccc4c(c2)OCO4)O3)cc1,·,12,·,·,·,·,·,·
C/C=C/c1ccc2c(c1)O[C@H](CN(C)CC1CCCC1)[C@@H](C)CN([C@H](C)CO)S2(=O)=O,·,6,·,·,·,·,·,·
Cc1ccc2nc(CCc3ccc(N)cc3)[nH]c2c1,0,-24,6,-16,8,-41,·,·
CCc1ccn2cc(-c3ccc4c(c3)OCO4)nc2c1,0,97*,-4,72*,73*,66*,86*,85*
COc1ccccc1C(=O)NNC(=O)c1ccc2ccccc2c1,0,-17,-12,-8,18*,-13,-3,-14
Fc1cccc2sc(Nc3nc4c(F)cccc4s3)nc12,0,-46,-29,-25,-5,-7,·,·
C[C@H](CO)N1C[C@H](C)[C@H](CN(C)C)Oc2ccc(NS(=O)(=O)c3ccc(Cl)cc3)cc2C1=O,·,8,·,·,·,·,·,·
Cc1occc1C(=O)N/N=C/c1ccc(N(C)C)cc1,0,17,72*,16,20*,39,60*,50*
SMILES,aDG glyco up,LGR2 antag,TWEAK-Fn14 inh,LMP1 NFkB inh,HSP90 inh,TROY NFkB inh,HSP90 inh confirm,FLuc counter
COc1cccc(C=NNc2nc3ccccc3s2)c1OC,0,26,34,-23,·,45,·,·
CCC(C)c1ccc(OCc2ccc(C(=O)O)o2)cc1 (configuration not stated),0,-25,3,6,94*,-97,92*,82*
Cc1cc(C(=O)CSc2nc3ccccc3o2)c(C)n1CC1CCCO1 (configuration not stated),5,·,4,-4,35*,42,42*,46*
Cc1cc(COc2ccccc2)oc1C(=O)O,0,20,90*,-30,69*,58*,84*,50*
Cc1ccc(S(=O)(=O)N2CCOCC2)cc1NC(=O)c1cc2c(s1)CCC2,2,·,15,3,2,16,·,·
CCOc1ccc2c(c1)C(C)=CC(C)(C)N2S(=O)(=O)c1ccc(C)cc1,0,-4,35,21,30*,14,12,4
O=C(Nc1ccc(F)cc1)Nc1ccc2c(c1)[C@@H]1C[C@@H](CC(=O)N3CCOCC3)O[C@H](CO)[C@@H]1O2,·,-2,·,·,·,·,·,·
COc1cccc(CN2CCCCN3[C@H](C2)[C@H](c2ccc(-c4cccnc4)cc2)[C@@H]3CO)c1,·,-9,·,·,·,·,·,·
O=c1cc(O)c(-c2ccc(Cl)cc2)c(Cl)[nH]1,0,-5,0,-2,5,2,·,·
O=c1cc2oc3cc(O)c(O)cc3c(-c3ccccc3O)c-2cc1O,0,·,31,12,5,4,·,·
C/C(=C\c1ccccc1)C(=O)Nc1ccc(Cl)cn1,0,-29,28,-38,18*,-26,25*,21*
COCCN=c1scc(-c2ccco2)n1/N=C/c1ccc(O)c(O)c1O,0,14,-9,-26,1,-19,·,·
O=C(Nc1ccc(F)cc1)N[C@@H]1CC[C@H](CC(=O)N2CCOCC2)O[C@H]1CO,·,-4,·,·,·,·,·,·
CCOC(=O)c1c(-c2ccc(OC)cc2)csc1NC(=O)CCN1CCOCC1,0,-5,20,-4,1,3,·,·
Fc1ccccc1-c1nc(NCCCN2CCOCC2)c2ccccc2n1,0,6,0,-1,-1,-3,·,·
CC(=O)NC(c1ccccc1)c1cc(Cl)c2cccnc2c1O (configuration not stated),0,8,12,35,18*,10,15,-2
Cc1cc(O)c(C(=O)/C=C/c2cccc([N+](=O)[O-])c2)c(=O)o1,0,·,-19,-6,1,-2,·,·
Cc1cc(C)c(NC(=O)C2CC(=O)N(c3ccc4c(c3)OCCO4)C2)c(C)c1 (configuration not stated),0,·,42,8,-3,13,·,·
O=C(Nc1nc2cc3c(cc2s1)OCCO3)c1cccs1,1,76*,89*,32,39*,61*,62*,59*
O=C(CCc1ccccc1)NC1(Cc2ccccc2)CCN(CCc2cccs2)C1=O (configuration not stated),0,-33,20,2,·,-16,·,·
